Assay results taken from PubChem BioAssay.

experiment: probe aLAP1 signal on lysate-treated microarray – cell lysate, small-molecule microarray, COS7 lysate, primary screen (AID 1124); settings: probe aLAP1, fluorescence, higher = more signal;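 further: lysate comes from COS7 cells expressing LAP1 and is applied at 0.3 µg/mL; score merges spot fluorescence near 667 nm with signal-to-noise over triplicate slides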

| SMILES | composite z-score |
| --- | --- |
| Cc1nc2cc(Br)ccc2c(=O)n1Cc1cccc(O)c1 | 1.09 |
| C=C[C@@H](C)[C@H](O)c1ccc(OCCO)cc1 | -0.343 |
| C=CCN1C(=O)[C@]2(O[C@H](CCO)[C@@H]([Si](C)(C)c3ccc(OC)cc3)[C@@H]2C)c2cc(NC(=O)c3ccc(OC)cc3)ccc21 | 0.0305 |
| CCOC(=O)C[C@H]1[C@H](OC(=O)c2cc3ccccc3oc2=O)[C@@H](NC(=O)c2ccc3ccccc3c2)c2cc(OCCCO)ccc2N1C(=O)Cc1ccc(OC)cc1 | 0.241 |
| COc1ccc(C#Cc2ccc3c(c2)[C@]2(C(=O)N3)[C@H](c3ccc(OCCO)cc3)N3[C@H](c4ccccc4)[C@H](c4ccccc4)OC(=O)[C@H]3[C@@H]2C(=O)N2CCc3cc(OC)c(OC)cc3C2)cc1 | 0.216 |
| COC(=O)c1c2oc(c1C(=O)OC)C(=O)N1CCC[C@H]1Cn1nncc1CN(Cc1ccccc1)C(=O)N[C@H](CO)CC2 | 0.832 |
| COC(=O)C(CC#Cc1ccc2c(c1)[C@]1(C(=O)N2)[C@H](c2ccc(O)cc2)N2[C@H](c3ccccc3)[C@H](c3ccccc3)OC(=O)[C@H]2[C@@H]1C(=O)N1CCCCCCC1)C(=O)OC | 1.18 |
| C=C[C@H](C)[C@H](OC(=O)Nc1ccc(OC)cc1)c1ccc(OCCO)cc1 | 0.434 |
| [N-]=[N+]=NC[C@H](Cc1ccccc1)NC(=O)c1ccccc1 | -0.0013 |
| COc1ccc([Si](C)(C)[C@H]2[C@H](CC(=O)N3Cc4ccccc4C[C@H]3CO)O[C@@]3(C(=O)N(Cc4ccc(N5C(=O)c6cccc7cccc5c67)cc4)c4ccccc43)[C@@H]2C)cc1 | 0.295 |
| COc1ccc([Si](C)(C)[C@H]2[C@H](CC(=O)N3CCC[C@H]3CO)O[C@@]3(C(=O)N(Cc4ccc(N5CCC5=O)cc4)c4ccccc43)[C@@H]2C)cc1 | 0.568 |
| C=CCNC(=O)[C@H]1[C@@H]2C(=O)O[C@@H](c3ccccc3)[C@@H](c3ccccc3)N2[C@@H](c2ccc(OCCO)cc2)[C@]12C(=O)Nc1ccc(C#CCNC(N)=O)cc12 | -0.113 |
| C=CCC(OC(C)=O)[C@@H]1[C@@H](N(Cc2cccc3ccccc23)C(=O)Cc2ccc(F)cc2)c2cc(OCCCO)ccc2N1C(=O)c1ccc(-c2ccccc2)cc1 (some centres not stated) | 0.505 |
| CC1CC/C=C\[C@H]2OC34C=CCN(CCN5CCOCC5)C(=O)[C@H]3N(C(C)CO)C(=O)[C@@H]4C2C(=O)O1 (some centres not stated) | -0.221 |
| C=CCN1C(=O)[C@]2(O[C@H](CCO)[C@@H]([Si](C)(C)c3ccc(OC)cc3)[C@@H]2C)c2cc(N3C(=O)COc4ccccc43)ccc21 | 0.78 |
| CN(C)C(=O)[C@]1(CCS(=O)(=O)c2ccccc2)N=C(c2ccc(OCCCO)cc2)O[C@@H]1c1ccccc1 | 0.565 |
| Cc1ccccc1C(O)C1C=CC2C(=O)NC(=O)C2N1Nc1ccc(Cl)cc1Cl (configuration not stated) | 1.1 |
| O=C1c2ccccc2[C@](Cc2ccccc2I)(C(=O)NC2CC2)[C@H](c2ccc(CO)cc2)N1Cc1ccccc1C(F)(F)F | 0.43 |
| Cc1ccc(C(C)CC(O)C2C=CC3C(=O)N(c4ccccc4)C(=O)C3N2Nc2ccc(C#N)cc2)o1 (configuration not stated) | 0.825 |
| COc1ccc([Si](C)(C)[C@H]2[C@H](CCO)O[C@@]3(C(=O)N(Cc4ccccc4)c4ccc(N5C(=O)c6ccccc6Oc6ccccc65)cc43)[C@@H]2C)cc1 | 0.62 |
| COCCOC(=O)N1C(=O)[C@@]2(c3cc(C#CC4=CCCCC4)ccc31)[C@H](C(=O)N1CCCCCCC1)[C@H]1C(=O)O[C@H](c3ccccc3)[C@H](c3ccccc3)N1[C@@H]2c1ccc(OCCO)cc1 | 0.722 |
| CC(C)[C@H]1NC(=O)[C@@]23C(=O)N[C@@H](Cc4ccccc4)C2[C@H](C)[C@@]2(C)O[C@H]2C3/C=C/C/C=C\CNC(=O)[C@H](Cc2ccccc2)NC1=O (some centres not stated) | 0.582 |
| CC(C)=CCCC(C)=CC(O)C1C=CC2C(=O)N(c3ccccc3)C(=O)C2N1Nc1ccccc1F (configuration not stated) | 0.561 |
| CC(C)C[C@@H]1NC(=O)CNC(=O)[C@@]23C(=O)N[C@@H](Cc4ccccc4)C2[C@H](C)[C@@]2(C)O[C@H]2C3/C=C/C/C=C\CNC1=O (some centres not stated) | 0.461 |
| COC(=O)[C@@]1(Cc2ccc(F)cc2)[C@H]2c3cc(C(=O)N(C)C)n(Cc4ccc(O)c(OC)c4)c3C[C@H]2CN1C(=O)c1ccccc1 | -0.0606 |
| C=C(COC)C(=O)CC[C@@H](OC(=O)c1cccnc1)c1ccccc1OCCO | -0.377 |
| CN(C)CCCNC(=O)[C@@H]1c2ccccc2C(=O)N(C2CCCCC2)[C@H]1c1ccc(CO)cc1 | 0.337 |
